From PubChem BioAssay
Shown is part of a subset that was picked to be rich in hits.
RE007 growth inh = less growth of the S. pombe RE007 Vpr strain; 360,000 tested, 0.21% active; Potency, µM (top dose mostly 92.2 µM), for the others: top-dose activity change, negative = less growth, usual class: inhibitors; S. pombe RE007 Vpr strain, BacTiter-Glo ATP luminescence, 24 h; active = well fitted falling curve with a large enough effect; inconclusive = small, poorly fitted or top-dose-only effect; inactive = no such curve, though single readings can be large or run the other way; note: potency is the fitted concentration of half-maximal effect; % is set by controls: 0 for no effect and ±100 for the full control effect; nearly all actives have a fitted effect of over 50% in size
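Fission yeast strain RE007, carrying one chromosomally integrated HIV-1 vpr copy, was seeded at OD 0.01 in PMG+AL medium with 23 nL pinned compound. After 24 h at 30 °C and 99% humidity, viability was read by BacTiter-Glo luminescence.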
LmPK inh = inhibitors of Leishmania mexicana pyruvate kinase | Q27686 | purified LmPK, Kinase-Glo ATP luminescence, 1 h | Potency, µM (doses to about 57.5 µM), inactives show top-dose activity change, negative = inhibition, actives largely listed as inhibitors | 290,000 tested, 0.37% active | AID 1721; note: potency is the fitted concentration of half-maximal effect; % is set by controls: 0 for no effect and ±100 for the full control effect
Target sequence (Q27686 whole entry, looked up): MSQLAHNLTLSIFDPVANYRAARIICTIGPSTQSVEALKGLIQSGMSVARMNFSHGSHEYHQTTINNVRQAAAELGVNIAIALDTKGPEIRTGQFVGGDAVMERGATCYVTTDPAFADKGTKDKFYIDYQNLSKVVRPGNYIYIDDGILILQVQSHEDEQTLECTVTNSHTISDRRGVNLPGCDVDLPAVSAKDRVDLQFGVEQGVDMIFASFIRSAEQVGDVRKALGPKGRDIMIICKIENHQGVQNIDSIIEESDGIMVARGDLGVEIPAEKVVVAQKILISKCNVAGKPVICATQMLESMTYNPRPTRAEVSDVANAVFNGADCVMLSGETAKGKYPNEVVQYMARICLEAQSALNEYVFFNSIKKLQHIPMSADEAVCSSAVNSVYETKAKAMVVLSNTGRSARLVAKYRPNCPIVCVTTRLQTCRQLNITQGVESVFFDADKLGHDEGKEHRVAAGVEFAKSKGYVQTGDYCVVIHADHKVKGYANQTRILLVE
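Purified LmPK (0.1 nM) converted ADP (0.1 mM) to ATP with PEP (0.5 mM) in imidazole buffer pH 7.2 with KCl and MgCl2, 1 h at room temperature. ATP was read by Kinase-Glo luminescence; data normalized to uninhibited and no-enzyme controls.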
TbPYK inhibitor = blocks Trypanosoma brucei pyruvate kinase. TbPYK enzyme, Kinase-Glo Plus ATP luminescence, 45 min. Q57TT1. AID 624173. Potency, µM (doses to about 76.8 µM), without a hit: at the highest dose activity, negative = inhibition, usual class: inhibitors. 410,000 tested, 0.12% active; note: potency is the fitted concentration of half-maximal effect; % is set by controls: 0 for no effect and ±100 for the full control effect; nearly all actives have a fitted effect of over 50% in size
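Screened from lowest to highest concentration, compounds were pinned into TbPYK/substrate mixtures, and ADP (130 uM final) was added. Plates sat at room temperature for 45 min prior to Kinase-Glo Plus detection by luminescence.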
CHX counter = counter-screen for Shiga toxin inhibitors: cycloheximide protein synthesis inhibition; max response, %; cell reporter, cycloheximide protein synthesis inhibition counterscreen; AID 2314; 300,000 tested, 12% active; in the data active = max response mostly above about 13%, no sharp cut-off; inactive = mostly below about 14%; note: read at 38.3 µM for the half of the compounds with a filed dose; 0% is about no effect
Giardia FBPA inh = Giardia lamblia aldolase inhibition; Potency, µM (series often up to 59.6 µM), for the others: at the highest dose activity, negative = inhibition, actives largely listed as inhibitors; AID 2451; A8B2U2; 290,000 tested, 0.71% active; purified Giardia FBPA; note: potency is the fitted concentration of half-maximal effect; % is set by controls: 0 for no effect and ±100 for the full control effect; nearly all actives have a fitted effect of over 55% in size
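Giardia FBPA (40 nM reagent) was preincubated 10 min at RT with compound (up to 57.5 uM final), then substrate plus GAPDH/TPI/NAD/arsenate coupling system with diaphorase/resazurin was added; resorufin fluorescence (525/598 nm) was read after 20 min.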
Shiga inhibitor = blocks Shiga toxin action in Vero cells; inhibition, % at 38.7 µM; 290,000 tested, 9.2% active; Vero cells, Shiga toxin protein synthesis inhibition reporter; in the data active = inhibition mostly above about 28%, no sharp cut-off; inactive = mostly below about 43%; note: 0% is about no effect
The depositor's hits bear a star; u = inconclusive; x = no result given; [ ] = another dose, or the depositor's remark. Unless noted, calls come from the whole dose curve; as a rule, active = well fitted curve in the direction sought with a large enough effect; inconclusive = small, poorly fitted or top-dose-only effect, or another doubt; inactive = no such curve, though single readings can be large; an effect the other way counts as inactive or inconclusive.

SMILES	RE007 growth inh	LmPK inh	TbPYK inhibitor	CHX counter	Giardia FBPA inh	Shiga inhibitor
O=C(O)/C=C\C(=O)Nc1cccc(C(=O)Nc2cccc(O)c2)c1	-17.4%	7.9%	0.6%	28.1*	14.1%	76.5*
COc1ccc(C(=O)c2cn(Cc3ccccc3F)c3cc4c(cc3c2=O)OCCO4)cc1OC	x	x	1.4%	x	x	x
Cc1cc(N)n(-c2ccc([N+](=O)[O-])cc2)n1	-1.7%	3.6%	3.1%	1.4	2.6%	-12.0
CN(CC(=O)Nc1ccc(F)cc1F)S(=O)(=O)c1cccc2nsnc12	x	x	-6.3%	x	x	x
CCOC(=O)c1c(C)[nH]c(C)c1S(=O)(=O)NCC(=O)N1CCN(c2cccc(C)c2)C(C)C1 (configuration not stated)	x	x	2.9%	x	x	x
CC(C)c1cc(C(=O)Nc2cc(Cl)ccc2O)no1	-1.3%	-1.8%	-3.9%	67.9*	-20.0%	142.8*
CCCOc1ccc(CC2CCC(=O)NC2=O)cc1 (configuration not stated)	29.3%	-3.3%	2.5%	-4.3	3.8%	-9.1
O=C(c1ccccc1)n1ccc2ccccc21	-24.8%	-1.3%	-1.3%	31.3*	-3.8%	136.6*
Cc1ccc(NC(=O)Cn2c(-c3ccc4c(c3)OCO4)cn(-c3ccccc3)c2=O)cc1	x	x	3.3%	x	x	x
CCCOc1ccccc1N1C(=O)CC(N(O)c2ccccc2)C1=O (configuration not stated)	2.9%	6.3%	-0.4%	13.6*	-0.8%	27.9
COc1cccc(Cn2cc(C(=O)c3ccc(Cl)cc3)c(=O)c3ccccc32)c1	x	x	5.4%	x	x	x
Cc1ccn(CC(=O)N2CCCC(C(=O)c3cccc4ccccc34)C2)n1 (configuration not stated)	-7.8%	7.4%	-1.0%	2.5	-0.9%	0.7
CC1CCCCN1C(=O)C1CC(c2ccc(F)cc2)=NO1 (configuration not stated)	-2.1%	-1.2%	11.9%	58.8*	0.7%	90.3*
Cc1ccc2c(Cl)c(C(=O)NCCc3ccccc3)sc2c1	-13.8%	-4.6%	-3.1%	48.2*	1.0%	123.9*
O=C(NC1CCCCC1)c1ccc2c(c1)N(Cc1ccccc1Cl)C(=O)c1ccccc1S2	x	x	0.3%	x	x	x
COc1ccc2c(c1)Sc1ccccc1N2	u	-14.0%	-10.3%	30.5*	-12.2%	29.1
CCSc1nnc(NC(=O)c2cc(C)on2)s1	u	-5.1%	13.1%	9.1	-12.0%	23.2
COc1ccccc1NC(=O)CSc1nnc(-c2ccccn2)n1Cc1ccco1	-10.8%	0.7%	0.0%	-4.5	1.8%	13.2
CC(C)(C)OC(=O)N1CCC(c2cc(-c3cccs3)n[nH]2)CC1	7.5%	2.8%	1.0%	25.6*	-0.5%	19.5
Cc1cc(/C=C(/C#N)c2cccc(F)c2)c(C)n1-c1cccnc1	-1.5%	1.7%	-3.7%	44.6*	-9.8%	58.9*
Cc1ccc(Nc2nc(-c3c(C)nc4ncccn34)cs2)cc1	16.5%	-0.1%	0.9%	-0.6	-24.0%	-5.4
C=C[C@]1(C)C[C@@H](OC(=O)CO)[C@]2(C)C(C)CC[C@]3(CCC(=O)[C@H]32)[C@@H](C)[C@@H]1O (some centres not stated)	x	x	2.8%	x	x	x
COCCNC(=O)CCCn1c(SCc2ccccc2C)nc2c(sc3ccccc32)c1=O	x	x	-5.1%	x	x	x
COCCn1c(-c2ccccc2)csc1=Nc1cccnc1	6.6%	-6.5%	-21.2%	8.6	-4.8%	-5.7
Fc1ccc(-n2c(-c3cc(C4CC4)[nH]n3)n[nH]c2=S)cc1Cl	-6.8%	11.2µM*	u	-2.9	-18.1%	17.1
SMILES	RE007 growth inh	LmPK inh	TbPYK inhibitor	CHX counter	Giardia FBPA inh	Shiga inhibitor
Cc1ccc(C)c(N2CCN(S(=O)(=O)c3cn(C)c(C)n3)CC2)c1	x	x	-3.2%	x	x	x
Nc1cc(C(=O)OCC(=O)N2CCCC2)ccc1Cl	1.7%	-10.5%	-8.2%	30.5*	2.0%	50.0*
CN(CC(=O)NCCc1ccccc1)Cc1ccco1	119.1%	-1.7%	1.4%	32.3*	0.5%	98.8*
CCOc1ccc(OCc2ccc(C(=O)N/N=C(\C)c3ccccn3)cc2)cc1	u	-2.8%	8.5%	40.5*	12.0%	62.3
Clc1ccc(CN2CCN(/N=C/c3ccco3)CC2)cc1	-21.6%	-2.6%	4.6%	19.3*	3.4%	17.0
COc1ccc(S(=O)(=O)N2CCOC23CCN(S(C)(=O)=O)CC3)cc1	-0.2%	x	-3.9%	x	x	x
CCOc1ccc(S(=O)(=O)Nc2ccc3c(c2)OCO3)c2cccnc12	-19.3%	2.1%	-11.9%	23.2*	-11.4%	18.7
